# Test results as given in the supplement of paper PMC10412459.
# System: K562 SF3B1 K700E vs K562 SF3B1 WT
# Test: surviving fraction ratio K562 SF3B1 K700E / K562 SF3B1 WT (each relative to DMSO); higher = less selective killing of SF3B1 K700E cells
# Details: 5 days
# How it was run: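 In 384-well plates holding 250 cells per well, isogenic K562 cells bearing an engineered mutant allele and matched wild-type cells received compounds from an in-house 80-compound library 24 h after seeding. Doses were 0.5, 1, 5, 10, 50, 100, 500 and 1,000 nM, with 5 d of continuous culture. Surviving fractions were taken from CellTiter-Glo readings and normalised to DMSO. The value reported is the mutant-over-wild-type ratio of these fractions.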
Structure (SMILES),surviving fraction ratio K562 SF3B1 K700E / K562 SF3B1 WT (0.5nM),surviving fraction ratio K562 SF3B1 K700E / K562 SF3B1 WT (1nM),surviving fraction ratio K562 SF3B1 K700E / K562 SF3B1 WT (5nM),surviving fraction ratio K562 SF3B1 K700E / K562 SF3B1 WT (10nM),surviving fraction ratio K562 SF3B1 K700E / K562 SF3B1 WT (50nM),surviving fraction ratio K562 SF3B1 K700E / K562 SF3B1 WT (100nM),surviving fraction ratio K562 SF3B1 K700E / K562 SF3B1 WT (500nM),surviving fraction ratio K562 SF3B1 K700E / K562 SF3B1 WT (1000nM)
Cc1ccc(-c2cc(C(F)(F)F)nn2-c2ccc(S(N)(=O)=O)cc2)cc1 [celecoxib],0.751,0.819,0.804,0.813,0.673,0.736,0.79,0.698
CC(=O)O[C@H]1C(=O)[C@@]2(C)[C@H]([C@H](OC(=O)c3ccccc3)[C@]3(O)C[C@H](OC(=O)[C@H](O)[C@@H](NC(=O)c4ccccc4)c4ccccc4)C(C)=C1C3(C)C)[C@]1(OC(C)=O)CO[C@@H]1C[C@@H]2O [paclitaxel],0.866,0.99,0.864,1.42,2.44,2.46,3,2.44
CN1CCN(c2nc(C3=C(c4c[nH]c5ccccc45)C(=O)NC3=O)c3ccccc3n2)CC1 [Sotrastaurin/AEB071],0.816,0.804,0.847,0.854,0.889,0.979,0.955,0.896
Cn1c(=O)n(-c2ccc(C(C)(C)C#N)cc2)c2c3cc(-c4cnc5ccccc5c4)ccc3ncc21,0.991,0.985,0.8,0.854,0.811,0.838,1.28,1.45
C[C@@H](Oc1cc(-c2cnn(C3CCNCC3)c2)cnc1N)c1c(Cl)ccc(F)c1Cl,0.965,1.06,0.847,0.861,0.652,0.542,1.17,1.06
Cc1nc(Nc2ncc(C(=O)Nc3c(C)cccc3Cl)s2)cc(N2CCN(CCO)CC2)n1 [dasatinib],1.18,2.2,1.86,1.39,1.23,1.42,1.72,1.65
CN(C)CC[C@H](CSc1ccccc1)Nc1ccc(S(=O)(=O)NC(=O)c2ccc(N3CCN(Cc4ccccc4-c4ccc(Cl)cc4)CC3)cc2)cc1[N+](=O)[O-],0.745,0.762,0.761,0.841,0.902,0.819,0.908,0.796
CO[C@H]1C[C@@H]2CC[C@@H](C)[C@@](O)(O2)C(=O)C(=O)N2CCCC[C@H]2C(=O)O[C@H]([C@H](C)C[C@@H]2CC[C@@H](OCCO)[C@H](OC)C2)CC(=O)[C@H](C)/C=C(\C)[C@@H](O)[C@@H](OC)C(=O)[C@H](C)C[C@H](C)/C=C/C=C/C=C/1C [everolimus],0.697,0.655,0.712,0.806,0.702,0.697,0.824,0.967
COc1cc([C@@H]2c3cc4c(cc3[C@@H](O[C@@H]3O[C@@H]5CO[C@@H](C)O[C@H]5[C@H](O)[C@H]3O)[C@H]3COC(=O)[C@H]23)OCO4)cc(OC)c1O [etoposide],0.966,0.974,0.905,0.771,0.842,1.01,1.72,1.51
COCC[n+]1c2c(n(Cc3cnccn3)c1C)C(=O)c1ccccc1C2=O,0.819,0.805,1.33,1.8,1.14,0.899,0.84,0.809
COc1cc2ncnc(Nc3ccc(F)c(Cl)c3)c2cc1NC(=O)/C=C/CN1CCCCC1,0.911,0.948,0.89,0.805,0.886,0.945,0.756,0.642
CS(=O)(=O)c1ccc(C(=O)Nc2ccc(Cl)c(-c3ccccn3)c2)c(Cl)c1,1.07,0.954,0.96,0.872,1,0.969,1.01,1.07
C[C@]1(O)C[C@@H](c2nc(-c3ccc4ccc(-c5ccccc5)nc4c3)c3c(N)nccn32)C1,0.876,0.823,0.862,0.829,0.861,0.795,0.804,0.873
CS(=O)(=O)CCNCc1ccc(-c2ccc3ncnc(Nc4ccc(OCc5cccc(F)c5)c(Cl)c4)c3c2)o1 [lapatinib],0.726,0.755,0.828,0.669,0.99,0.906,0.898,0.665
COc1ccc(C2=N[C@@H](c3ccc(Cl)cc3)[C@@H](c3ccc(Cl)cc3)N2C(=O)N2CCNC(=O)C2)c(OC(C)C)c1 [Nutlin3],1,0.984,0.843,0.873,0.861,0.781,0.767,0.894
O=C(c1cc(Cc2n[nH]c(=O)c3ccccc23)ccc1F)N1CCN(C(=O)C2CC2)CC1 [olaparib],0.978,0.979,0.926,0.839,0.947,1.02,1.1,0.871
Oc1nc(-c2ccc(C(F)(F)F)cc2)nc2c1CSCC2,1.15,0.906,0.867,0.822,1.35,1.11,1.15,0.958
CCN(CC)CCCCNc1ncc2cc(-c3cc(OC)cc(OC)c3)c(NC(=O)NC(C)(C)C)nc2n1,1.15,1.03,0.942,0.926,0.901,1.09,0.957,0.89
COc1ccc(-c2cc3c(C)nc(N)nc3n([C@H]3CC[C@H](OCCO)CC3)c2=O)cn1,1.06,1.14,0.92,1,0.958,0.868,1.37,1.58
CCCS(=O)(=O)Nc1ccc(F)c(C(=O)c2c[nH]c3ncc(Cl)cc23)c1F,1.33,1.07,1.13,0.874,1.13,0.998,1.1,1.06
CNC(=O)c1cc(Oc2ccc(NC(=O)Nc3ccc(Cl)c(C(F)(F)F)c3)cc2)ccn1 [sorafenib],0.8,0.973,0.87,0.956,0.915,1,0.887,0.973
CC[C@@H](C(=O)[C@@H](C)[C@@H](O)[C@H](C)[C@@H]1O[C@@H]([C@@H](CC)C(=O)O)CC[C@@H]1C)[C@H]1O[C@]2(C=C[C@@H](O)[C@]3(CC[C@@](C)([C@H]4CC[C@](O)(CC)[C@H](C)O4)O3)O2)[C@H](C)C[C@@H]1C [salinomycin],0.921,0.999,0.871,1.27,0.88,0.831,0.898,1.16
O=C(O)CC[C@H]1CC[C@@](c2cc(F)ccc2F)(S(=O)(=O)c2ccc(Cl)cc2)CC1,0.908,1.04,0.989,0.805,0.852,0.975,0.932,1.04
C[C@@H]1CN(CC(=O)Nc2ccc3c(c2)Cc2cccc(-c4cc(=O)cc(N5CCOCC5)o4)c2S3)C[C@H](C)O1,0.976,1.04,0.887,0.896,1.08,0.96,0.878,0.865
CC/C(=C(\c1ccc(O)cc1)c1ccc(OCCN(C)C)cc1)c1ccccc1 [4-OH-tamoxifen],0.874,0.875,0.857,0.778,1,0.923,0.884,0.993
